In PubChem BioAssay (Tox21) one finds Potency data, which are given here for 40 molecules.

Where “and” joins values, the source holds several entries; their conditions need not be identical. Equal values may be shown once. Results filed as inconclusive are left out. Where a call stands in place of a potency, no number is given. Where a structure was tested more than once in an assay, its records may differ in their call. Calls of active or inactive are those of the source. The call rests on the fitted dose curve; in most records, active means well fitted activation curve with a large enough effect in the signal ratio in the repeat runs (not every such curve was filed as active); inconclusive means weak or mixed curves, or effect the other way; inactive means no such curve, though single readings can be large or run the other way; the % refers to the signal ratio.
Potency means the concentration at half of the fitted maximal effect.

A short description of this test: qHTS assay for small molecule agonists of the antioxidant response element (ARE) signaling pathway (AID 743202). The conditions noted are these: HepG2 ARE-bla reporter, beta-lactamase FRET, 16 h; series mostly up to 73.3 µM. From the text:
U.S. Tox21 Program National Center for Advancing Translational Sciences [NCATS] NIH Chemical Genomics Center [NCGC] U.S. Environmental Protection Agency [EPA] National Institutes of Environmental Health Sciences [NIEHS] National Toxicology Program [NTP] U.S. Food and Drug Administration [FDA] Tox21 Assay Overview: Oxidative stress has been implicated in the pathogenesis of a variety of diseases ranging from cancer to neurodegeneration. The antioxidant response element (ARE) signaling pathway plays an important role in the amelioration of oxidative stress. The CellSensor ARE-bla HepG2 cell line (Invitrogen) can be used for analyzing the Nrf2/antioxidant response signaling pathway. Nrf2 (NF-E2-related factor 2) and Nrf1 are transcription factors that bind to AREs and activate these genes. The CellSensor ARE-bla Hep G2 cell line contains a beta-lactamase reporter gene under control of the Antioxidant Response Element (ARE) stably integrated into HepG2 cells. The activation of the report gene under culture conditions can be detected by fluorescence intensity. This cell line has been used to screen the Tox21 10K compound library to identify agonists that induce oxidative stress.
Tox21 Assay Protocol Summary: The ARE-bla cells were dispensed at 2,000 cells/5 ul/well in 1536-well black wall/clear bottom plates using a Multidrop dispenser. After the assay plates were incubated at a 37 C/5% CO2 incubator for 5 hours, 23 nL of compounds dissolved in DMSO, positive controls or DMSO only was transferred to the assay plate by a pin tool. The plates were incubated at 37 C for 16 hours. After 1 uL of LiveBLAzer B/G FRET substrate was added using a Flying Reagent Dispenser, the plates were incubated at room temperature for 2 hours, and fluorescence intensity was measured by an Envision plate reader.
As to `CC(C)CC(C)O` (stereo not given), the Potency result was “inactive and 30.6 µM (active)”.

On to `O=C(OCC1CCC2OC2C1)C1CCC2OC2C1` (stereo not given), for which the Potency result was “inactive”.

`O=C1C(c2[nH]c3ccccc3c2O)=Nc2ccccc21`: the Potency was 18.8 µM (active). For the molecule `OCc1cccc(Oc2ccccc2)c1`, the Potency result is “inactive”. On to `CCCCCCC=O`, for which the Potency result is “inactive”.

On to `COc1ccc(OC)cc1`, for which the Potency result was “inactive”. The figure for `C=CC(=O)OCCC(=O)O` is 9.69 µM (active); for `CC(CCO)CC(C)(C)C` (stereo not given) it is “inactive”; for `c1ccc(Oc2ccccc2)cc1` it is “inactive”. Consider `CCCCCCO`, for which the Potency entry was “inactive”. With `CC1(C)NC(=O)NC1=O`, the Potency result is “inactive”. `c1ccc2c(c1)Cc1ccccc1-2`: the Potency entry was “inactive”.

With `CC(C)c1cccc(C(C)C)c1`, the Potency result was “inactive”. The value for `CCCCCCCC=O` was “inactive”. On to `O=C(O)c1ccc(S(=O)(=O)N(Cl)Cl)cc1`, for which the Potency is 27.5 µM (active) and inactive. For `CC(C)(C)c1cc(Cc2cc(C(C)(C)C)c(O)c(C(C)(C)C)c2)cc(C(C)(C)C)c1O`, the Potency entry was “inactive”.

As for `CCc1ccccc1CC`, the Potency entry is “inactive”.

`CC(C)=CCl`: the Potency entry is “inactive”.

Regarding `CC1(C)CC(N)CC(C)(CN)C1` (stereo not given), the Potency result was “inactive”.

As for `C[C@]12CCC(=O)C=C1CC[C@@H]1[C@@H]2[C@@H](O)C[C@@]2(C)[C@H]1CC[C@]2(O)C(=O)CO`, the Potency entry was “inactive”. On to `CC(=O)OCc1ccccc1`, for which the Potency result was “inactive”. The entry for `CC(CCl)OP(=O)(OC(C)CCl)OC(C)CCl` (stereo not given) is “inactive”.

Take `C=CC(C)CCCC(C)(C)O` (stereo not given): the Potency result was “inactive”. As for `C=Cc1ccc(C)cc1`, the Potency result was “inactive”. As for `C=C(C)CNCC`, the Potency entry is “inactive”. Take `CSc1ccc(Cl)cc1`: the Potency entry is “inactive”. `N#Cc1ccccc1`: the Potency entry is “inactive”. For `NC(=S)NNC(N)=S`, the Potency entry is “inactive”. The value for `COCCOC(=O)c1ccccc1C(=O)OCCOC` was “inactive”; that for `CC(C)OC(=O)COc1ccc(Cl)cc1Cl` was “inactive”; that for `COc1ccc(CCC(C)=O)cc1` was “inactive”.

Take `CC(C)CC(=O)CC(C)CC(C)C` (stereo not given): the Potency entry is “inactive”. For `CCOCC(=O)O`, the Potency result is “inactive”. Take `CC(O)CC(C)(C)O` (stereo not given): the Potency entry was “inactive”. Consider `CCCCC(C=O)CC` (stereo not given), for which the Potency entry was “inactive”. In the case of `O=S(=O)(O)c1ccc(N=Nc2c(O)ccc3cc(S(=O)(=O)O)ccc23)cc1`, the Potency result was “inactive”. In the case of `CC(=O)CCC=C(C)C`, the Potency entry was “inactive”.

Turning to `CCNc1ccccc1`, the Potency result is “inactive”. Consider `CCO[Si](CCCN)(OCC)OCC`, for which the Potency result is “inactive”. As for `CC(=O)CC(C)(C)O`, the Potency result was “inactive”.
